Assays:
Type in all cases: functional
[1] = test system: Plasmodium falciparum; assay: GSK_TCMDC: Inhibition of Plasmodium falciparum 3D7 in whole red blood cells, using parasite LDH activity as an index of growth. Test compounds present at 2uM
[2] = test system: Plasmodium falciparum; assay: GSK_TCMDC: Inhibition of Plasmodium falciparum Dd2 in whole red blood cells, using parasite LDH activity as an index of growth. Test compounds present at 2uM
[3] = test system: HepG2; assay: GSK_TCMDC: Percent inhibition of human HepG2 cell line. Test compounds present at 10uM.

| Compound | Inhibition [1] [%] | Inhibition [2] [%] | Inhibition [3] [%] |
| --- | --- | --- | --- |
| COC(=O)Cn1c(C2CCN(CC3CCC(NC(=O)/C=C/c4ccc(Cl)c(Cl)c4)CC3)CC2)nc2ccccc21 (stereo unspecified) | 95 | 17 | 12 |
| O=C(/C=C/c1ccc(Cl)c(Cl)c1)N1CCC(CN2CCC(c3nc4ccccc4n3CCCO)CC2)CC1 | 96 | 0 | 60 |
| CN1CCN(c2ccnc3ccc(NC(=O)Nc4ccc(-c5ccncc5)c(C(F)(F)F)c4)cc23)CC1 | 99 | 99 | 12 |
| Cl.O=C(CCc1ccccc1)N[C@H](Cc1c[nH]c2ccccc12)C(=O)N1CCC(NCc2ccc3c(c2)Cc2ccccc2-3)CC1 | 92 | 8 | 53 |
| O=C(O)C(F)(F)F.Oc1ccc(CCNc2nc(NCc3ccccc3-c3ccc(C(F)(F)F)cc3)nc(NC3CCNCC3)n2)cc1 | 97 | 2 | 12 |
| CS(=O)(=O)c1ccc(CCNCc2ccc(-c3ccc(CN(C(=O)c4ccc(Cl)nc4)C4CCN(Cc5ccccc5)CC4)cc3)nc2)cc1.O=C(O)C(F)(F)F | 93 | 70 | 24 |
| FC(F)(F)c1ccc2[nH]c(-c3ccc(-c4cccc(CN5CCCCC5)c4)cc3)nc2c1.O=C(O)C(F)(F)F | 100 | 99 | 22 |
| CC(C)(C)OC(=O)/C=C(\C(=O)OCc1ccc([N+](=O)[O-])cc1)c1csc(NC(c2ccccc2)(c2ccccc2)c2ccccc2)n1 | 96 | 97 | 2 |
| Cc1cc(O)nc(NC(=N)NOCc2ccccc2)n1 | 100 | 1 | 0 |
| Cc1cccc2nc(-c3cccc(-c4ccc(NC(=O)COC(C)C)cc4)c3)[nH]c12 | 82 | 11 | 0 |
| COc1cccc(NC(=O)COc2ccc(C(=O)Nc3nc4ccccc4[nH]3)cc2)c1 | 99 | 29 | 19 |
| CCOc1ccc2[nH]c(C)cc(=NN=Cc3cccc(F)c3)c2c1 | 100 | 23 | 0 |
| C=CCn1c(SCC(=O)Nc2cc(C)ccc2OC)nc2sc(C)cc2c1=O | 100 | 86 | 6 |
| Cl.c1ccc2c(NCCCCCCNc3ccnc4ccccc34)ccnc2c1 | 100 | 12 | 43 |
| Cl.O=C(C=Cc1cccs1)N(CCCn1ccnc1)c1nc2ccc(F)cc2s1 | 98 | 28 | 0 |
| OC(CNc1cccc(Cl)c1)Cn1c2ccc(Cl)cc2c2cc(Cl)ccc21 (stereo unspecified) | 95 | 33 | 8 |
| CC(C)(CN)c1nc(-c2ccc(Cl)c(O)c2)c(-c2ccncc2)[nH]1.Cl | 97 | 98 | 34 |
| COc1ccccc1C(=O)N1CCN(Cc2cccs2)CC1 | 96 | 1 | 87 |
| COCCOc1ccc(C(F)(F)F)cc1NC(=O)Cc1c(F)cccc1Cl | 88 | 74 | 18 |
| CCN(CC)CCON=Cc1cc(C)c2[nH]c3ccc(OCc4ccccc4)cc3c2c1C | 98 | 29 | 29 |
| O=C(Cc1c[nH]cn1)Nc1ccc(-c2cccc(-c3nc4cc(C(F)(F)F)ccc4[nH]3)c2)cc1 | 100 | 95 | 20 |
| COc1ccc(CNCc2ccsc2)cc1-c1ccc(S(=O)(=O)NCCN2CCCC2)c(C)c1.O=C(O)C(F)(F)F | 85 | 43 | 49 |
| Cc1nn(-c2ccccc2)c2c1C(c1ccc(C(C)C)cc1)N1C(=N2)N(Cc2ccccc2)c2ccccc21 (stereo unspecified) | 95 | 37 | 7 |
| CCOC(=O)c1ccc(NC(=O)Nc2cccc(-c3ccc(-c4nc5cc(F)ccc5[nH]4)cc3)c2)cc1 | 100 | 97 | 40 |
| CC(Cc1ccc(C(=O)OC(c2ccccc2)c2ccccc2)cc1)NCC(O)c1ccccc1.Cl (stereo unspecified) | 100 | 98 | 83 |
| O=C(/C=C/c1ccc(Cl)c(Cl)c1)NCCCCCN1CCCN(C(=O)Nc2cc(Cl)nc(Cl)c2)CC1 | 100 | 3 | 8 |
| CCNc1cc(C(=O)N[C@@H](Cc2ccccc2)[C@H](O)CNC23CC4CC(CC(C4)C2)C3)cc(N2CCCCS2(=O)=O)c1.Cl | 98 | 99 | 3 |

— ChEMBL document CHEMBL1157539, “Thousands of chemical starting points for antimalarial lead identification” (Nature, 2010)
